Screen size: about 2,500 compounds; about 1,500 (60%) were called active.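 The calls were made as follows: active = duplicate-averaged ratio beyond 3 SD from buffer wells, up or down, though filed actives are nearly all decreases; inactive = the rest.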 The set was probably picked from earlier hits. A selection follows.

A short description of the assay: membrane potential response in parental HEK293 cells, counter-screen for CHT activator project, cell-based, membrane potential dye (AID 623908). The conditions noted are these: parental HEK293, membrane potential dye fluorescence (FDSS); at 10 µM; measured after EC20 choline addition.
As for `CCN1CCN(c2ccc([N+](=O)[O-])cc2C#N)CC1`, the ratio readout change was -38.3 (active). Under `CC[N+](CC)(CC)CCCCCCCCCC[N+](CC)(CC)CC` stands -41.6 (active); under `CN1CCN(c2cc(N3CCNCC3)ccc2[N+](=O)[O-])CC1`, -81.4 (active); under `CCOc1ccc(-c2cc(C)[n+](CCN(CC)CC)c(-c3ccc(OCC)cc3)c2)cc1`, “inactive”. Under `Cc1nc2ccc(N3CCN(C)CC3)cc2nc1C` stands -22.9 (active); under `CCCCCn1c(=O)c(C(=O)Nc2c(C)n(C)n(-c3ccccc3)c2=O)c(O)c2ccccc21`, “inactive”.

(Values after PubChem BioAssay AID623908 (Johns Hopkins Ion Channel Center, 2012).)
